The text below walks through data of PubChem BioAssay (NCI).

This is part of a sample that, as a whole, favours compounds with a hit. Of some 83,000 tested, about 20% had one in any assay.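 Activity criterion: percent growth below 10, measured after cells in 96-well plates were exposed to a single compound concentration for 48 hours.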 Values without a mark were called inactive. The source made the active and inactive calls.

This assay concerns MDA-MB-468 breast. Put plainly: NCI-60 one-dose screen, 48 h (100 = growth as untreated, 0 = no growth, -100 = all killed). The settings on record: 10 µM unless noted.
Regarding `O=C(Oc1ccc(CO[N+](=O)[O-])cc1)c1ccccc1`, the growth was -67.7% (active). Turning to `CCCC1CCC(=C2C(=O)CCC2=O)O1` (stereo unspecified), the growth was 88.7%. As to `CC1=C2[C@@H](CC1)[C@]1(C)O[C@@](C3CCNCC3)(C[C@H]1OC(=O)CO)[C@H]2OC(=O)/C=C/c1ccccc1`, the growth was 75.3%. On to `O=C(Nc1cccc(-n2ccc3c(NC(=O)c4ccccc4)ncnc32)c1)Nc1ccc(Cl)c(C(F)(F)F)c1`, for which the growth is -2.39% (active).

Turning to `COC(=O)/C(CCC=C(C)C)=C1\[C@@H](OC(C)=O)C[C@@]2(C)[C@H]1C[C@@H](O)[C@H]1[C@@]3(C)CC[C@H](NCCN)[C@@H](C)[C@@H]3CC[C@@]12C`, the growth is 58.6%.

As for `O=C1C(Cl)=C(Nc2cccc3cc4ccccc4nc23)C(=O)c2ccccc21`, the growth is 40.9%. As to `C=CC(=O)Nc1cccc(-c2nc(SC)nc(Nc3cccc(OC)c3)c2C#N)c1`, the growth is 69.7%. Take `BrC/C=C/C[P+](c1ccccc1)(c1ccccc1)c1ccccc1`: the growth is 3.78% (active). With `CCCCCCNC(=O)Oc1ccc(/C(=C(\C)c2ccc(Cl)cc2)c2ccc(OCCN3CCCCC3)cc2)cc1`, the growth is 25.1%. `Nc1nc2c(c3cnccc13)C(c1cccc(Cl)c1)Cc1cnccc1-2` (stereo unspecified): the growth is -15.9% (active). As to `COCCn1cc(-c2nc(-c3c[nH]c4ncccc34)cs2)c2ccccc21`, the growth was -7.09% (active).
